Results taken from PubChem BioAssay AID645 (SRMLSC, 2007).
Out of some 65,000 compounds screened, about 450 (0.69%) were called active. Shown is part of a subset that was picked to be rich in actives. Unmarked numbers belong to inactive results.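 How the source made its calls: active means HER2 level under 5% of the carrier-only control; inconclusive means no clear call, values can overlap the other calls; inactive means the rest.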

Each compound was assayed against Receptor tyrosine-protein kinase erbB-2 (Homo sapiens) (UniProt P04626) (assay: inhibitors of Her2 protein expression, primary screen, SKBR-3 cells, AlphaScreen, 66K library (AID 645;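 further: 100% = DMSO carrier and 0% = 500 nM PU-H71 HSP90 inhibitor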)). Conditions: SKBR-3 HER2 protein level, 18-24 h, at 10 µM, stronger effect = lower value.
Receptor tyrosine-protein kinase erbB-2 (Homo sapiens), sequence (P04626 whole entry, looked up): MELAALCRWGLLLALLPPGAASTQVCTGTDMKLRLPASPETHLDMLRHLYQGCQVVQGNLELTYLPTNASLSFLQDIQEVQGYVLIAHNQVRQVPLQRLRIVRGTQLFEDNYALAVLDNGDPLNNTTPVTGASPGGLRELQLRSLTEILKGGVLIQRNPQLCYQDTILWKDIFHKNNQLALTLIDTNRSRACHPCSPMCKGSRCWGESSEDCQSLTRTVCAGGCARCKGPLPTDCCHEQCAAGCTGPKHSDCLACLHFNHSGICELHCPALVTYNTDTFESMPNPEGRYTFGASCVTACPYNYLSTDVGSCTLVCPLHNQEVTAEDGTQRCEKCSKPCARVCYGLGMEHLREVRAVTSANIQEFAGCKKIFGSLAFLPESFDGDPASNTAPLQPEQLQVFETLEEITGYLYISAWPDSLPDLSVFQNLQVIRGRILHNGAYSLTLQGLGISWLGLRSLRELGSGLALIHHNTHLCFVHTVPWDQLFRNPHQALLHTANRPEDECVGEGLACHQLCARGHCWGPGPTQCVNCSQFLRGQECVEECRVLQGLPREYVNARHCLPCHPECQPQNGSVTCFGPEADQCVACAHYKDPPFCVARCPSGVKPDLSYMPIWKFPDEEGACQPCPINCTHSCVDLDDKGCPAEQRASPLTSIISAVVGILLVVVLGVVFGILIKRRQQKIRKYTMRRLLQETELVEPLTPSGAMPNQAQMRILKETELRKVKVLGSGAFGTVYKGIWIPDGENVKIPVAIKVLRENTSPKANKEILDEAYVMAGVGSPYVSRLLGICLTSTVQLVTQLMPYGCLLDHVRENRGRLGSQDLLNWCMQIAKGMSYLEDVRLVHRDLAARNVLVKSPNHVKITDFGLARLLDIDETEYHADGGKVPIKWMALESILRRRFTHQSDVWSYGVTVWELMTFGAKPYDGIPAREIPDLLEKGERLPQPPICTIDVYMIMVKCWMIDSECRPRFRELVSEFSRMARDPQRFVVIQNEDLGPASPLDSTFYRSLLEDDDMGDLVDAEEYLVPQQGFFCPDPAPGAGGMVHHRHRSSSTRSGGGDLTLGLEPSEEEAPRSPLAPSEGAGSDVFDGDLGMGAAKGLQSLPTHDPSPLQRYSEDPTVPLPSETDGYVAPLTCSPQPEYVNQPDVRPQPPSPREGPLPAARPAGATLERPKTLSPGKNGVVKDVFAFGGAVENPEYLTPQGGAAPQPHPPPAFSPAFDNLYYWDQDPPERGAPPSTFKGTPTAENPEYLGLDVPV
`CC(=NCC1CCCO1)c1c(O)n(-c2ccccc2)c(=O)[nH]c1=O` (stereo not given) was tested, and the HER2 level % of control was -16.3% (active).
`CC(=O)c1c(O)n(C2CCCCCC2)c(=O)[nH]c1=O` gave an HER2 level % of control of 69.8%.
For `CC(=O)N1CN2CN(C(C)=O)CC(C(=O)c3ccc(Br)cc3)(C2)C1`, the HER2 level % of control was 119%.
`CCC(=NCCCO)c1c(O)n(-c2ccc(OC)cc2)c(=O)[nH]c1=O` showed an HER2 level % of control of 92.7%.
In the case of `Cc1ccc(Cn2nnnc2CN2CCC(n3nnc4ccccc43)CC2)cc1`, the HER2 level % of control is reported as 69.1%.
